Screening data from PubChem.
Shown are actives, neighbours in structure and some others; about 3.5% of the full set was active somewhere.
MITF inh: inhibitors of human MITF. AlphaScreen MITF homodimerization, bead proximity signal. O75030. 650,000 tested, 0.91% active. AID 1259374. inhibition, % at 2.6 µM; in the data active means inhibition above about 50%;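 further: 0% = vehicle wells with protein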
GPR151 activ: human GPR151 activation; PathHunter beta-arrestin GPR151 cells, luminescence; activation, % at 11.2 µM; Q8TDV0; 650,000 tested, 1% active; in the data active means activation above about 4.9%;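 further: 0% = median of compound wells and 100% = cells with positive control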
FBW7 activator: human FBW7 E3 ligase activation, primary screen; Q969H0; AlphaScreen FBW7–phospho-cyclin E peptide binding, activator screen; normalized activity (activation), % at 26.1 µM; 650,000 tested, 0.13% active; AID 1259310; in the data active means normalized activity above about 1.9%;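 further: purified mutant Fbw7 with reduced substrate affinity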
Target sequence (Q969H0 whole entry, looked up): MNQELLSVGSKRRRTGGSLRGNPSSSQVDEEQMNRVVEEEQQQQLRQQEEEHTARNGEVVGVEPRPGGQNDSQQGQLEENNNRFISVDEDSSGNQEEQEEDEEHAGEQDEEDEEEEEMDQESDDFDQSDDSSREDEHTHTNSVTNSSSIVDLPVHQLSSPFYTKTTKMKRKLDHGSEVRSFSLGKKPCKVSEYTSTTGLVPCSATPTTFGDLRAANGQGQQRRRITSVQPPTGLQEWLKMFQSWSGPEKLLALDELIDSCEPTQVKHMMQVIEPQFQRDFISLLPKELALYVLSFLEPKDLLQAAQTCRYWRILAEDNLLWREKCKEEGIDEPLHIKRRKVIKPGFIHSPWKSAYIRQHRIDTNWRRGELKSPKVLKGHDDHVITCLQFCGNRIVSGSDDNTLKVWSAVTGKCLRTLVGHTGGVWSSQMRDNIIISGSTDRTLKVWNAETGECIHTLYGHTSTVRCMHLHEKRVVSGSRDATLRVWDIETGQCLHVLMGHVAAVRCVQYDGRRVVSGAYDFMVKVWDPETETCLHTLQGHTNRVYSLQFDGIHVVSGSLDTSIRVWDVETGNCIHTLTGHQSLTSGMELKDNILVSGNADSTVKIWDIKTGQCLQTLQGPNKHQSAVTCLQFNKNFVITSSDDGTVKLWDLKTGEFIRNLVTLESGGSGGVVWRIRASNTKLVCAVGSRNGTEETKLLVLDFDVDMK
TEAD-YAP inh: TEAD-YAP interaction inhibition. HEK-TIYL cells, TEAD-Gal4/YAP UAS-luciferase luminescence. inhibition, % at 9.12 µM. 640,000 tested, 1.4% active; in the data active means inhibition above about 32%;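 further: 0% = median of test compound wells and 100% = reference inhibitor wells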
* marks the source's active call; other numbers are inactive results.

Screening C=CCNC(=O)C1CCC(=O)N1C(C)C (stereo not given) returned MITF inh -7, GPR151 activ 0, FBW7 activator 2.1* and TEAD-YAP inh -1.
For CCOC(=O)CSc1nnnn1-c1ccccc1F the results were MITF inh 6, GPR151 activ -2, FBW7 activator 1 and TEAD-YAP inh -1.
COc1cccc(-n2c(C)cc(/C=C3/C(=N)N4OC(C)=CC4=NC3=O)c2C)c1 was read as MITF inh 2, GPR151 activ -1, FBW7 activator 0 and TEAD-YAP inh 57*.
Cc1ccc(O)c(N/C=C/C(=O)c2cccs2)c1 was read as MITF inh 2, GPR151 activ -1, FBW7 activator 1 and TEAD-YAP inh 54*.
`CC1CCN(c2cc(N3CCC(C)CC3)c([N+](=O)[O-])cc2/C=N/n2nnnc2N)CC1` gave MITF inh -6, GPR151 activ -1, FBW7 activator 0 and TEAD-YAP inh -3.
Cc1nc(-c2coc3cc(O)ccc3c2=O)cs1 was read as MITF inh 8, GPR151 activ -6, FBW7 activator 1 and TEAD-YAP inh 34*.
For O=C(NCCCc1ccccc1)c1c(O)c2ccccc2[nH]c1=O the results were MITF inh -3, GPR151 activ 1, FBW7 activator 0 and TEAD-YAP inh 1.
Cc1ccc(S(=O)(=O)CNC=O)cc1 was read as MITF inh -5, GPR151 activ 0, FBW7 activator 0 and TEAD-YAP inh -5.
CN1C(=O)C(=Cc2ccc(I)o2)C(=O)N(C)C1=S was read as MITF inh 81*, GPR151 activ 1, FBW7 activator 0 and TEAD-YAP inh -1.
O=C(c1ccc(Cn2c(=S)[nH]c3ccc(Br)cc3c2=O)cc1)N1CCc2ccccc2C1 was read as MITF inh 12, GPR151 activ -1, FBW7 activator 0 and TEAD-YAP inh 10.
`COc1ccc(-c2cc3cccc(OC)c3oc2=O)cc1` gave MITF inh -18, GPR151 activ -7, FBW7 activator 0 and TEAD-YAP inh 71*.
`CCOc1ccc(NC(=O)c2cc3cc(Br)cc(OC)c3oc2=O)cc1` gave MITF inh -14, GPR151 activ -2, FBW7 activator 0 and TEAD-YAP inh -1.
CSCCC(NCCC(O)c1ccccc1)C(=O)O (stereo not given) was read as MITF inh 2, GPR151 activ 0, FBW7 activator 0 and TEAD-YAP inh 8.
Cc1nc2ccccc2n1Cc1nnc(-c2ccccc2)o1 was read as MITF inh 4, GPR151 activ 2, FBW7 activator 0 and TEAD-YAP inh 40*.
For Cc1nn(C)c(C)c1-c1cccc(C(=O)Nc2ccc(N3CCOCC3)cc2)n1 the results were MITF inh -7, GPR151 activ 0, FBW7 activator 0 and TEAD-YAP inh 45*.
Screening CCOc1ccc(C(=O)Nc2cccc(C)n2)cc1 returned MITF inh 9, GPR151 activ -9, FBW7 activator 0 and TEAD-YAP inh 43*.
Screening O=S(=O)(c1ccc(Nc2nccc(-c3cncc(N4CCOCC4)c3)n2)cc1)N1CCOCC1 returned MITF inh -12, GPR151 activ 0, FBW7 activator 0 and TEAD-YAP inh -8.
Screening Cc1nn(C)c(C)c1-c1cc(NCc2ccccc2)nc(N)n1 returned MITF inh 8, GPR151 activ 0, FBW7 activator 0 and TEAD-YAP inh 1.
COc1ccc2nc3c(cc2c1)c(N)nn3C(=O)c1cc(OC)c(OC)c(OC)c1 was read as MITF inh 0, GPR151 activ 0, FBW7 activator 0 and TEAD-YAP inh 62*.
Screening COc1cc(C)ccc1OCCCN1CCCCCC1 returned MITF inh 9, GPR151 activ 2, FBW7 activator 0 and TEAD-YAP inh 0.
CC12CC3CC(C)(C1)CC(C(=O)NO)(C3)C2 was read as MITF inh -8, GPR151 activ 0, FBW7 activator 0 and TEAD-YAP inh 6.
`COc1ccc(C(=O)Oc2c(CN3CCOCC3)cc(Cl)c3cccnc23)cc1OC` gave MITF inh 0, GPR151 activ -1, FBW7 activator 0 and TEAD-YAP inh 0.
For CCOc1cc(C=O)ccc1OCc1ccc(C(=O)OC)o1 the results were MITF inh -2, GPR151 activ 1, FBW7 activator 0 and TEAD-YAP inh -2.
`CCOC(=O)c1[nH]c(C)c(C(=O)Nc2ccccc2OC)c1C` gave MITF inh 17, GPR151 activ -1, FBW7 activator 1 and TEAD-YAP inh 59*.
For CCC(Oc1ccccc1)C(=O)NC1=NCCS1 (stereo not given) the results were MITF inh 14, GPR151 activ 0, FBW7 activator 0 and TEAD-YAP inh -2.
O=S(=O)(c1ccc(F)c(Cl)c1)N1CCN(c2ccc(-c3ccco3)nn2)CC1 was read as MITF inh -22, GPR151 activ 0, FBW7 activator 0 and TEAD-YAP inh -9.
`O=C(CN1CCOCC1)NN1CC(=O)N(c2ccc(Cl)cc2)CC1=O` gave MITF inh -6, GPR151 activ 5, FBW7 activator 0 and TEAD-YAP inh 9.
`Cc1ccccc1-n1nc2c(c1NC(=O)c1cccc([N+](=O)[O-])c1C)CSC2` gave MITF inh 13, GPR151 activ 3, FBW7 activator 0 and TEAD-YAP inh 0.
CCC(CO)Nc1ccc2ncc(-c3cncc(OC)c3)n2n1 (stereo not given) was read as MITF inh 6, GPR151 activ 0, FBW7 activator 0 and TEAD-YAP inh 54*.
For CCc1ccc(NS(=O)(=O)c2cc(Br)cc3c2N(C(C)=O)CC3)cc1 the results were MITF inh 13, GPR151 activ 0, FBW7 activator 0 and TEAD-YAP inh 47*.
`CCN1C=C/C(=C/C=c2/s/c(=C\c3sc(-c4ccccc4)c(-c4ccccc4)[n+]3CC)n(CC)c2=O)c2ccccc21` gave MITF inh -58, GPR151 activ -1, FBW7 activator 2.0* and TEAD-YAP inh 8.
For CN(C)/C=C1/S/C(=N/S(=O)(=O)c2ccccc2)N(C2CCCCC2)C1=O the results were MITF inh 3, GPR151 activ -1, FBW7 activator 2.5* and TEAD-YAP inh -7.
Screening Cc1ccc2nc(-c3ccccc3)cn2c1 returned MITF inh -3, GPR151 activ -10, FBW7 activator 1 and TEAD-YAP inh 98*.
Screening COc1ccc(C(=O)c2snc(NCc3ccccc3)c2N)cc1 returned MITF inh 5, GPR151 activ 1, FBW7 activator 0 and TEAD-YAP inh -21.
For COC(=O)CC[C@H]1CN(Cc2ccc(Cl)cc2)CC[C@H]1N1CCN(C)CC1 the results were MITF inh -1, GPR151 activ 0, FBW7 activator 1 and TEAD-YAP inh 0.
